Pf growth 96h – Primary qHTS for delayed death inhibitors of the malarial parasite plastid, 96 hour incubation. P. falciparum luciferase reporter growth, 96 h. Potency, µM (highest dose often 28.7 µM), without a hit: at the highest dose activity change, negative = inhibition, actives largely listed as inhibitors. hit rate 6.9% among 320,000; also: potency is read from the fitted curve at half-maximal effect; % is scaled to controls: 0 for no effect and ±100 for the full control effect
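96 h incubation, 37 C, 5% CO2, of luciferase-reporter P. falciparum-infected RBCs (2% hematocrit, 0.05% parasitemia final) with test compounds; endpoint luminescence.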
Shiga toxin inh – A qHTS for Small Molecule Inhibitors of Shiga Toxin; Vero cells, Shiga toxin protein synthesis inhibition reporter; inhibition, % at 38.7 µM; hit rate 9.2% among 290,000; AID 2315, 2010; in the data active = inhibition mostly above about 28%, no sharp cut-off; inactive = mostly below about 43%; also: 0% is about no effect
HCV inhibitor – qHTS Assay for Inhibitors of Hepatitis C Virus (HCV). Huh7.5.1 HCVcc-Cre infection, luciferase reporter, 44 h. Potency, µM (doses to about 41.8 µM), inactives show at the highest dose activity change, negative = inhibition, actives largely listed as inhibitors. hit rate 3.4% among 340,000. AID 651820, 2012; also: potency is read from the fitted curve at half-maximal effect; % is scaled to controls: 0 for no effect and ±100 for the full control effect
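Whole-lifecycle infectious HCVcc-Cre system; cells 1,000/well, compound then virus (~0.5 moi) added 4 h after plating, 44 h culture. Luciferase read 15 sec following 15 min substrate incubation, room temp.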
Pf growth 48h – Primary qHTS for delayed death inhibitors of the malarial parasite plastid, 48 hour incubation. P. falciparum luciferase growth in erythrocytes, 48 h. Potency, µM (highest dose often 28.7 µM), without a hit: at the top dose activity change, negative = inhibition, hits mostly inhibitors. hit rate 5.9% among 310,000. AID 504832, 2011; also: potency is read from the fitted curve at half-maximal effect; % is scaled to controls: 0 for no effect and ±100 for the full control effect
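Growth was read as firefly luciferase luminescence after a 48 h, 37 C, 5% CO2 exposure of compounds to reporter-bearing P. falciparum cultures (0.1% parasitemia, 2% hematocrit final) in Albumax-supplemented RPMI 1640.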
CHX counter – Cycloheximide Counterscreen for Small Molecule Inhibitors of Shiga Toxin | cell reporter, cycloheximide protein synthesis inhibition counterscreen | max response, % | hit rate 12% among 300,000; in the data active = max response mostly above about 13%, no sharp cut-off; inactive = mostly below about 14%; also: read at 38.3 µM for the half of the compounds with a filed dose; 0% is about no effect
HCMV antiviral – qHTS Assay for inhibitors of the human cytomegalovirus (HCMV) | HFF cells, HCMV-luciferase reporter, 72 h; hits give low values | hit rate 4.5% among 410,000 | activity change, negative = inhibition, % at 57.5 µM | AID 1259415, 2018; in the data active = activity change below about -60%; inconclusive = no clear call, values can overlap the other calls; inactive = above about -39%; also: % is scaled to controls: 0 for no effect and ±100 for the full control effect
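Two-dose cell screen: HFF monolayers treated with compounds and infected with luciferase-expressing HCMV at 1 PFU/cell, 72 h at 37C, then lysed for luciferase measurement.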
Numbers without * were called inactive; ? = inconclusive; · = no result given; + = active, no number; [ ] = remark or other dose. In the library only some 21% were active in any assay of this set; here they are far more common. Unless noted, calls follow the shape of the dose curve; as a rule, active = well fitted inhibition curve with a large enough effect; inconclusive = small, poorly fitted or top-dose-only effect, or another doubt; inactive = no such curve, though single readings can be large or run the other way.

SMILES	Pf growth 96h	Shiga toxin inh	HCV inhibitor	Pf growth 48h	CHX counter	HCMV antiviral
O=c1c2c3c(sc2nc2n1CCC2)CCCC3	?	27	-5%	-6%	17	51
O=C(O)c1cc2ccccc2c2cc(Br)ccc12	43%	7	3%	?	-5	-14
Cc1ccccc1NC(=O)/C(C#N)=C\c1cc(C)n(-c2ccc(C(=O)O)cc2)c1C	?	13	-8%	?	-2	-20
CC(C)(C)c1ccc(-n2ncc3c2CCCC3NC(=O)C2=NNC(=O)CC2)cc1 (stereo unspecified)	-6%	-2	?	5%	2	-81*
CCN(CC(=O)Nc1cccc(S(=O)(=O)N(C)c2ccccc2)c1)Cc1ccccc1	10µM*	·	?	?	·	-4
O=c1c2ccccc2nc2sc(Nc3ccc(F)cc3)nn12	?	·	·	?	·	85
CN(CC(=O)Nc1cccc(F)c1)CC(=O)Nc1cccc(S(=O)(=O)N(C)c2ccccc2)c1	·	·	?	·	·	67
O=C(NCCCn1ccnc1)c1cc(-c2ccc(Br)cc2)on1	4%	59	?	-16%	29*	?
CCOc1ccccc1-c1nnc(SCc2ccc(Cl)cc2)o1	·	·	·	·	·	47
COc1ccccc1N(C)S(=O)(=O)c1ccc(C(=O)Nc2ccc(N3CCOCC3)cc2)cc1	0%	-7	10µM*	0%	-4	-62*
Cc1ccc(C(=O)Nc2cccc(C(=O)NCc3ccccc3)c2)o1	·	21	?	?	-2	17
O=C(CCc1ccccc1)Nc1cccc([N+](=O)[O-])c1	16%	25	-15%	18%	16	-20
CCOC(=O)c1ccc(Oc2nc(NC)nc(SC)n2)cc1	·	-20	-6%	3.7µM*	-8	-17
CCOC(=O)C1(Cc2ccccc2C)CCCN(C(=O)c2ccc3nccnc3c2)C1 (stereo unspecified)	-23%	-6	-6%	13µM*	-3	-9
O=C(Nc1nc2c(F)cc(F)cc2s1)c1ccc([N+](=O)[O-])o1	?	50*	-17%	-18%	26*	9
COc1cccc(NC(=O)CCNS(=O)(=O)c2ccc3c(c2)CCCC(=O)N3)c1	·	·	·	·	·	-4
CC(C)COP(=O)(OCC(C)C)C(O)c1ccc(F)cc1 (stereo unspecified)	?	-10	15%	-4%	-3	-100*
O=c1ccnc(NCCc2ccccc2)[nH]1	·	48	5%	22%	29*	102
O=C(CNC(=O)c1ccc(Cl)cc1Cl)OCC(=O)N1CCCC1	7%	·	8%	11%	·	-19
CN(C)S(=O)(=O)c1cccc(C(=O)Nc2cc(Cl)cc(Cl)c2)c1	·	40	11µM*	-72%	2	-8
Cc1ccccc1/C=C/c1nc2ccccc2c(=O)n1Cc1ccccc1	10µM*	8	15%	?	-3	-32
COc1ccc(-c2cc(C(=O)N3CC4(C)CC3CC(C)(C)C4)no2)cc1 (stereo unspecified)	?	-11	-3%	·	-6	-18
O=C(CCCN1CCC(O)(c2ccc(Br)cc2)CC1)c1ccc(F)cc1	4.1µM*	·	?	8.3µM*	·	39
CC(C)Cn1c(N)c(C(=O)CSc2ncn[nH]2)c(=O)n(C)c1=O	·	·	0%	·	·	-19
Cc1nc2ccc(Br)cc2c2c1CC(CO)O2 (stereo unspecified)	-1%	-8	-18%	20%[0.00184 µM]	-4	10
CCOC(=O)C1CCCN(Cc2nc(Cc3ccccc3Cl)no2)C1 (stereo unspecified)	?	-4	-5%	2%	-2	55
COc1ccc(C2Sc3nncn3N2Cc2ccc(C#N)cc2)cc1 (stereo unspecified)	13µM*	-2	9%	-9%	-6	?

Source: PubChem (National Center for Advancing Translational Sciences (NCATS))
